Measurements published in PubChem BioAssay (NCATS).
Several values for one entry are separate records, joined by “and”; a condition that tells them apart may be missing. Equal entries are not always repeated. Inconclusive results are not listed. Entries that show only a call come without a potency. Values without a mark were called inactive. Activity calls are given as the source filed them. Calls come from the whole dose curve; as a rule, active = well fitted curve in the direction sought with a large enough effect; inconclusive = small, poorly fitted or top-dose-only effect, or another doubt; inactive = no such curve, though single readings can be large; an effect the other way counts as inactive or inconclusive.

What was measured:
[1] = biological target: Cytochrome P450 3A7 (Homo sapiens) (UniProt P24462); assay: Cytochrome P450 family 3 subfamily A member 7 (CYP3A7) small molecule antagonists: luciferase biochemical qHTS assay (AID 1963596); note: nearly all actives have a fitted effect of over 40% in size
How it was run: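 Recombinant CYP3A7 P450-Glo luminescent assay: enzyme-proluciferin substrate mix preincubated with compound 10 min at room temperature, reaction started with NADPH regeneration system for 1 h. Luciferin detected by luminescence; ketoconazole as positive control.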

[2] = Cellular viability qHTS for adrenocortical cancer (ACC) cell line SW-13 (AID 1963989); details: SW-13 ACC cells viability, CellTiter-Glo, 48 h; activity (max response): active compounds read low; note: nearly all actives have a fitted effect of over 65% in size;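 for activity (max response): cells grown in serum-free medium with ITS supplement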
How it was run: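 48 h treatment, SW-13 in ITS/DMEM serum-free; doses up to 46 uM; readout CellTiter-Glo luminescence; curve fit four-parameter logistic.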

[3] = Cellular viability qHTS for adrenocortical cancer (ACC) cell line NCI-H295R (AID 1963990); note: nearly all actives have a fitted effect of over 60% in size
How it was run: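 Compound titrations (up to 46 uM final) are applied to NCI-H295R cultures for 48 h at 37C. Viable cell number is estimated by CellTiter-Glo signal, normalised to DMSO and doxorubicin controls.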
Potency is the fitted concentration of half-maximal effect.

Chain of Cytochrome P450 3A7 (Homo sapiens) (P24462 whole entry, looked up): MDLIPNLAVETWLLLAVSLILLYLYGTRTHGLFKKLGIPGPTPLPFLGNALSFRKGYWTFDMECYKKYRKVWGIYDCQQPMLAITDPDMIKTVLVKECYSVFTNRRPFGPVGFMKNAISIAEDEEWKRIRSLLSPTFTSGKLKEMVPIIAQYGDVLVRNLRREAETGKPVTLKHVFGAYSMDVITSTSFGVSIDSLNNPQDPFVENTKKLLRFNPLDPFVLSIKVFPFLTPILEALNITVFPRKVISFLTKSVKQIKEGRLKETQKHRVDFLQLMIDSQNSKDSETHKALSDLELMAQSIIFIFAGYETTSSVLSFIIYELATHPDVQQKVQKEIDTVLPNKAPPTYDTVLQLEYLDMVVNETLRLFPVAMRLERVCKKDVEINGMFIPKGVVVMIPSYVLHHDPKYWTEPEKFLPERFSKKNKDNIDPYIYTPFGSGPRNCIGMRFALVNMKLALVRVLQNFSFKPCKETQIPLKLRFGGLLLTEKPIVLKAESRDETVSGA

| SMILES | Potency [1] | activity (max response) [2] | Potency [3] | Potency [2] |
| --- | --- | --- | --- | --- |
| NCCO | inactive | 7.88% | inactive |  |
| N=C(N)N | inactive | 4.4% | inactive |  |
| OC[C@]1(O)OC[C@@H](O)[C@H](O)[C@@H]1O | inactive | 6.17% | inactive |  |
| CC(=O)OCC(=O)[C@@]1(OC(C)=O)[C@@H](C)C[C@H]2[C@@H]3C[C@H](F)C4=CC(=O)C=C[C@]4(C)[C@@]3(F)[C@@H](O)C[C@@]21C | inactive | 3.57% |  |  |
| Oc1cn2c(n1)Nc1ccc(Cl)c(Cl)c1C2 | inactive | 11.3% | inactive |  |
| NC(=O)N[C@@H](CCC(=O)O)C(=O)O | inactive | 9.08% | inactive |  |
| COc1cc2nc(Cl)nc(N)c2cc1OC | inactive | 1.23% | inactive |  |
| CCCCC(O)/C=C(C)/C=C/C=C/C(=O)N1CCCC1=O (stereo not drawn) | inactive | 10.5% | inactive |  |
| NC(=O)NC1N=C([O][Al])NC1=O (stereo not drawn) | 12.3 µM (active) | -0.662% | inactive |  |
| CCCC(=O)O[C@]1(C(=O)COC(=O)CC)CC[C@H]2[C@@H]3CCC4=CC(=O)CC[C@]4(C)[C@H]3[C@@H](O)C[C@@]21C | inactive | 8.42% | inactive |  |
| CO[C@@H]1[C@@H](O[C@@H]2O[C@H](C)[C@@H](O[C@H]3C[C@@](C)(O)[C@@H](O)[C@H](C)O3)[C@H](N(C)C)[C@H]2O)[C@@H](CC=O)C[C@@H](C)[C@@H](O[C@@H]2CC[C@H](N(C)C)[C@@H](C)O2)/C=C/C=C/C[C@@H](C)OC(=O)C[C@H]1OC(C)=O | inactive | -1.59% | inactive |  |
| Fc1ccc(C(c2ccc(F)cc2)N2CCNCC2)cc1 | inactive | 4.07% | inactive |  |
| O=[N+]([O-])c1nccn1CO[C@@H](CO)[C@H](O)CO | inactive | -4.12% | inactive |  |
| Cc1ccc(NC(=O)Nc2cc(C(F)(F)F)ccc2F)cc1Nc1ccc2c(c1)NC(=O)/C2=C\c1ccc[nH]1 | inactive |  | 25.1 µM (active) | 22.4 µM (active) |
| NCCNC(=O)c1ccc(Cl)cn1 | inactive | -2.26% | inactive |  |
| CCOC(=O)C(C#N)=C(c1ccccc1)c1ccccc1 | inactive | -5.89% | inactive |  |
| NC(=O)c1ncn([C@@H]2O[C@H](CO)[C@@H](O)[C@H]2O)n1 | inactive | -0.314% and -2.41% | inactive |  |
| CC(C)(C)c1ccc(C(=O)CCCCl)cc1 | inactive | 6.38% | inactive |  |
| Cc1cccc(C)c1NC(=O)CN1CCCC1 | inactive | 3.45% |  |  |

| SMILES | Potency [1] | activity (max response) [2] | Potency [3] | Potency [2] |
| --- | --- | --- | --- | --- |
| C[C@H](CN1CCCC1)C(=O)c1ccc(C(F)(F)F)cc1 | inactive | -1.72% |  |  |
| CC(=O)NCCCS(=O)(=O)O | inactive | 5.88% | inactive |  |
| CCCCCCCCCCCCCCC[C@H](O)[C@@H](N)CO | inactive | 1.16% | inactive |  |
| Nc1ncnc(Nc2ccccc2)n1 | inactive | 3.3% | inactive |  |
| CO/N=C(\C(=O)N[C@@H]1C(=O)N2C(C(=O)O)=C(CSc3nc(=O)c(O)nn3C)CS[C@H]12)c1csc(N)n1 | inactive | 16.1% | inactive |  |
| O=C(Oc1ccccc1)c1cccc(C(=O)Oc2ccccc2)c1 | inactive | -1.98% | inactive |  |
| CCCCN(CCN(CCCC)C(=O)N1CCOCC1)C(=O)N1CCOCC1 | inactive | 13.7% | inactive |  |
| CC(=O)N[C@H]1[C@H]([C@H](O)[C@H](O)CO)OC(C(=O)O)=C[C@@H]1N=C(N)N | inactive | -7.79% | inactive |  |
| CC1(C)O[C@@H]2C[C@H]3[C@@H]4C[C@H](F)C5=CC(=O)CC[C@]5(C)[C@H]4[C@@H](O)C[C@]3(C)[C@]2(C(=O)CO)O1 | inactive | 3.69% |  |  |
| O=C(O)P(=O)(O)O | inactive | 10.2% | inactive |  |
| OC[C@H]1O[C@@H](Oc2ccc(O)cc2)[C@H](O)[C@@H](O)[C@@H]1O | inactive | -0.0454% | inactive |  |
| Oc1c(Br)cc(Br)c2cccnc12 | inactive |  | 1.64 µM (active) | 4.61 µM (active) |
| CC(C)(C)NCC(O)COc1ccc(NC(=O)NC2CCCCC2)cc1 (stereo not drawn) | inactive | 5.25% |  |  |
| O=C(Nc1cccnc1)c1cc(-c2ccnc(F)c2)ccc1OCc1ccccc1 | inactive | 13.4% | inactive |  |
| CCc1ccc(C(=O)C(C)CN2CCCCC2)cc1 (stereo not drawn) | 30.9 µM (active) | -7.06% |  |  |
| COC(=O)N[C@@H](C)CNc1nccc(-c2cn(C(C)C)nc2-c2cc(Cl)cc(NS(C)(=O)=O)c2F)n1 | inactive | -16% | inactive |  |
| CN(C)C(=O)CNC(=O)Cc1ccccc1 | inactive | -6.74% | inactive |  |
| O=c1[nH]c(=O)n([C@H]2O[C@H](CO)[C@@H](O)[C@@H]2O)cc1/C=C\Br | inactive | -3.87% | inactive |  |
| CC(C)NCC(O)c1ccc2ccccc2c1 (stereo not drawn) | inactive | 8.99% | inactive |  |
